This note sets out measurements from paper PMC7862700, “An all-to-all approach to the identification of sequence-specific readers for epigenetic DNA modifications on cytosine”.

Common to all, as to test: DAPPL (digital affinity profiling via proximity ligation, sequencing); 10 mM Tris-HCl pH 7.5, 50 mM NaCl, 1 mM DTT, 4% glycerol, room temperature, 30 min; GST-TFs on glutathione beads, 16-mer random dsDNA library, 0.1% formaldehyde crosslink after washing; high values mean tight binding
Assay [1] addresses T1, FLI1 (Homo sapiens, UniProt Q01543 1-452).
T1 sequence: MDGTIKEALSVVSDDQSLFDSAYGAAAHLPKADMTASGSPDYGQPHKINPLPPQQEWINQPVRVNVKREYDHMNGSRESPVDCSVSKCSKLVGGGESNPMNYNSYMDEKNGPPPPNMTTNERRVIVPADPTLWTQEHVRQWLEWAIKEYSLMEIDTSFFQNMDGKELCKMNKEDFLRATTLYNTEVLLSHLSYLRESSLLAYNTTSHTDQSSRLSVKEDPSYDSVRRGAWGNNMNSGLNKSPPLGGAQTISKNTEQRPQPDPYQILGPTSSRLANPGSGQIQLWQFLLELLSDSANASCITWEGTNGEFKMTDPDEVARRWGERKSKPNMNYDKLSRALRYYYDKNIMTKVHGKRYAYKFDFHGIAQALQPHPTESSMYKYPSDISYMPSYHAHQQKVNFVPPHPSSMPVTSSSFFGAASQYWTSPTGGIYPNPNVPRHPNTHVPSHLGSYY
The following applies: protein: recombinant; tags: N-terminal GST; dsDNA, one strand shown. An outline of the steps: (§1)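 Binding signal is each hexamer's read frequency for a factor divided by its frequency in the tag-only sample. The factors were GST-fused human transcription factors from yeast, captured on glutathione beads, DNA-barcoded and pooled with that sample. Pools were incubated with 200 nmole of a random double-stranded 16-mer DNA library in Tris/NaCl/DTT/glycerol buffer at room temperature for 30 min, then washed, crosslinked with 0.1% formaldehyde, proximity-ligated with BsaI/T4 ligase (1 h, 37 °C), PCR-amplified and sequenced on an Illumina NextSeq500.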

Assay [2] has as its target T2, ELK1 (Homo sapiens, UniProt P19419 1-428).
T2 sequence: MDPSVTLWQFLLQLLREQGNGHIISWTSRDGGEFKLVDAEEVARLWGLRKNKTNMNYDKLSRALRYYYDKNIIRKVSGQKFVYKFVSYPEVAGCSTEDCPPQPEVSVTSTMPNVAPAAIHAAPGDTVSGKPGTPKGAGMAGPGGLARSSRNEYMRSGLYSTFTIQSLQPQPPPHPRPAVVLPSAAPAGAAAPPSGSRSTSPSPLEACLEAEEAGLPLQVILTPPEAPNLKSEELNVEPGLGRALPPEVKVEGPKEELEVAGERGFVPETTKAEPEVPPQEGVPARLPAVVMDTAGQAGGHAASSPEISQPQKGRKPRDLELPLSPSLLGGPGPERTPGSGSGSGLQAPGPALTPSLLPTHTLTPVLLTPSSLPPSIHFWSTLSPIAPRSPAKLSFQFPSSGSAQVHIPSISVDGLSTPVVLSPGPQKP
The following applies: protein: recombinant; tags: N-terminal GST; dsDNA, one strand shown. An outline of the steps:
as §1

Assay [3] concerns the target T3, GABPA (Homo sapiens, UniProt Q06546 1-454).
T3 sequence: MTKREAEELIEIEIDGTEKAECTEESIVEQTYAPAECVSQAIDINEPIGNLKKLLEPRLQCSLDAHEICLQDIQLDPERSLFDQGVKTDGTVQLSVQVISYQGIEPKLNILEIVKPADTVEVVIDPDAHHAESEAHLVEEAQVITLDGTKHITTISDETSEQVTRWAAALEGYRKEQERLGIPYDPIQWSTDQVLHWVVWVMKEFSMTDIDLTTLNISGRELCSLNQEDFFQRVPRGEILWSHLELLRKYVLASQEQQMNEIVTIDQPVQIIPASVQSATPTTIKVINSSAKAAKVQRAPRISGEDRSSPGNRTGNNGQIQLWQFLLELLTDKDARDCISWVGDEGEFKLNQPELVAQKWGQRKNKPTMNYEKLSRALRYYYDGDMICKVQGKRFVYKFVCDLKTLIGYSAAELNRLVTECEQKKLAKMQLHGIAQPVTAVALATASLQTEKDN
The note with it: protein: recombinant; tags: N-terminal GST; dsDNA, one strand shown. The procedure, abridged: as §1

Assay [4] has as its target T4, ERG (Homo sapiens, UniProt P11308 1-479).
T4 sequence: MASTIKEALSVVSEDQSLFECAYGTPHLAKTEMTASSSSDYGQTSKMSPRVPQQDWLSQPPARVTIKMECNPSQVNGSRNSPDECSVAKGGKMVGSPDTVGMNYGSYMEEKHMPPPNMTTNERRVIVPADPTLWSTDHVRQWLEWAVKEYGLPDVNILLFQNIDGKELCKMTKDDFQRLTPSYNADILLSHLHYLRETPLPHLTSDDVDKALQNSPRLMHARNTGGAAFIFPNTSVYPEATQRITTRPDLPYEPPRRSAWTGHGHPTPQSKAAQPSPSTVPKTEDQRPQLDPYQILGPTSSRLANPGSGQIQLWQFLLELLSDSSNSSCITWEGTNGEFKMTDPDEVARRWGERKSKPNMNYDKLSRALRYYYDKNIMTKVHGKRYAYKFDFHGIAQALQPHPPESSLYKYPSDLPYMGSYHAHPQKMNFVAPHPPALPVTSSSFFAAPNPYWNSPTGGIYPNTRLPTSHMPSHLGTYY
The following applies: protein: recombinant; tags: N-terminal GST; dsDNA, one strand shown. An outline of the steps: as §1

The target in assay [5] is ELF1 (Homo sapiens, UniProt P32519 1-619). The following applies: protein: recombinant; tags: N-terminal GST; dsDNA, one strand shown. The procedure, abridged: as §1
Assay [6] addresses T5, EHF (Homo sapiens, UniProt Q9NZC4 1-300).
T5 sequence: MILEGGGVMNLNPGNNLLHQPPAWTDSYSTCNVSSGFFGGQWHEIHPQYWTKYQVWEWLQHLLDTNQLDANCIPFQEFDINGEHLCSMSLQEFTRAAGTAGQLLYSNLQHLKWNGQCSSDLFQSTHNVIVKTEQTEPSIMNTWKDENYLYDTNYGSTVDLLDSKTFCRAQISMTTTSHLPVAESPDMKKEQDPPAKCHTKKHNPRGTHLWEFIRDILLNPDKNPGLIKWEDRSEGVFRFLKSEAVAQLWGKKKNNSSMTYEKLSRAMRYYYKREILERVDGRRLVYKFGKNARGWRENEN
The following applies: protein: recombinant; tags: N-terminal GST; dsDNA, one strand shown. The procedure, abridged: as §1

Assay [7] deals with SPI1 (Homo sapiens, UniProt P17947 1-270). The following applies: protein: recombinant; tags: N-terminal GST; dsDNA, one strand shown. The procedure, abridged: as §1
Assay [8] has as its target SPIB (Homo sapiens, UniProt Q01892 1-262). The following applies: protein: recombinant; tags: N-terminal GST; dsDNA, one strand shown. An outline of the steps: as §1
The target of assay [9] is T6, ELK3 (Homo sapiens, UniProt P41970 1-407).
T6 sequence: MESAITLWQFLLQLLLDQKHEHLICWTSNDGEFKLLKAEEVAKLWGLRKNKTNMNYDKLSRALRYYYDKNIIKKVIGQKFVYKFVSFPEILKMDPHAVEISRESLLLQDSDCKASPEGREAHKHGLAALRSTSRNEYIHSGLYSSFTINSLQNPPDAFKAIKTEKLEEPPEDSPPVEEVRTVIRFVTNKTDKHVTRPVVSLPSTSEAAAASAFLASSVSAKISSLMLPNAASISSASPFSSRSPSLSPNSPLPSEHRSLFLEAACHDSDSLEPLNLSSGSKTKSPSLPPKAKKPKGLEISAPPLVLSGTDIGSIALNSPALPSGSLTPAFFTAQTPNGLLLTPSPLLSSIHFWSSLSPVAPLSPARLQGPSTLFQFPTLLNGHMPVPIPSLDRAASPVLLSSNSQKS
The note with it: protein: recombinant; tags: N-terminal GST; dsDNA, one strand shown. The procedure, abridged:
as §1

Assay [10] deals with T7, FEV (Homo sapiens, UniProt Q99581 1-238).
T7 sequence: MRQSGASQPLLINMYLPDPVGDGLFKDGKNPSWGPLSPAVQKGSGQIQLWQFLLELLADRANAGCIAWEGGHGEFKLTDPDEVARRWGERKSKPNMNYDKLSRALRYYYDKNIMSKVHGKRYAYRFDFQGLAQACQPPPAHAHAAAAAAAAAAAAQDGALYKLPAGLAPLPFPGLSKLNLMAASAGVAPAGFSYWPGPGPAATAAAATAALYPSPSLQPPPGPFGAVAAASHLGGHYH
The following applies: protein: recombinant; tags: N-terminal GST; dsDNA, one strand shown. An outline of the steps:
as §1

Assay [11] has as its target ETV5 (Homo sapiens, UniProt P41161 1-510). The note with it: protein: recombinant; tags: N-terminal GST; dsDNA, one strand shown. The procedure, abridged: as §1
Assay [12] has as its target HSF1 (Homo sapiens, UniProt Q00613 1-529). The following applies: protein: recombinant; tags: N-terminal GST; chain copies: 3; dsDNA, one strand shown. The procedure, abridged: as §1
The target of assay [13] is T8, SPIC (Homo sapiens, UniProt Q8N5J4 1-248).
T8 sequence: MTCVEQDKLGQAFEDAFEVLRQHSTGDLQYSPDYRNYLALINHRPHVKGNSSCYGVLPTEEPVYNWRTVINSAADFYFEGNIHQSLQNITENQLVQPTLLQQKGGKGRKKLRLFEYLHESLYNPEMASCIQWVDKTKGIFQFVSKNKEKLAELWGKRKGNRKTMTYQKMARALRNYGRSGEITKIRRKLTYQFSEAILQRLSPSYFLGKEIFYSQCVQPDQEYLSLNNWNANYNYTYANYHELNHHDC
The following applies: protein: recombinant; tags: N-terminal GST; dsDNA, one strand shown. The procedure, abridged: as §1

For assay [14], the target named is ELF4 (Homo sapiens, UniProt Q99607 1-663). The following applies: protein: recombinant; tags: N-terminal GST; dsDNA, one strand shown. An outline of the steps: as §1
Assay [15] addresses T9, ELK4 (Homo sapiens, UniProt P28324-2 1-405).
T9 sequence: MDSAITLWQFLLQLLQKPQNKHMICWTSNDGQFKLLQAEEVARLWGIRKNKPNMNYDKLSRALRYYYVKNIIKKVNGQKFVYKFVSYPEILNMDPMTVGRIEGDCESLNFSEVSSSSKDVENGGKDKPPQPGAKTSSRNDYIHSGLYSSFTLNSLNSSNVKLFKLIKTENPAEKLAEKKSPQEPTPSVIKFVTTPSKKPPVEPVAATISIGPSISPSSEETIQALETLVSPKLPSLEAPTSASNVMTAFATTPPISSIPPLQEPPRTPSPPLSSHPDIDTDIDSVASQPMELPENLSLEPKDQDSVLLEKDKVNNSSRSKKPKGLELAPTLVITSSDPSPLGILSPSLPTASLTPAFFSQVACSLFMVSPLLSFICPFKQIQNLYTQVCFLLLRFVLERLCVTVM
The note with it: protein: recombinant; tags: N-terminal GST; dsDNA, one strand shown. An outline of the steps: as §1

Assay [16] has as its target T10, ETV2 (Homo sapiens, UniProt O00321 1-342).
T10 sequence: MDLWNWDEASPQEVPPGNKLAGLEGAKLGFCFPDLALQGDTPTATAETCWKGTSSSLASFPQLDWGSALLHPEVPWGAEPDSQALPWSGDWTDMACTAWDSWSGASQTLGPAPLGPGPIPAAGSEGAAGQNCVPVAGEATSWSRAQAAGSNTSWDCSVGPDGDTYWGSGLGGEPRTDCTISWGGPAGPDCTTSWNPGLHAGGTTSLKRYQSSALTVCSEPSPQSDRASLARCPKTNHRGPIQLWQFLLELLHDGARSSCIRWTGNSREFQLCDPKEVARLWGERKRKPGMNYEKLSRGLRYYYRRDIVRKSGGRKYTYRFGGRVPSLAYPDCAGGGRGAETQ
The note with it: protein: recombinant; tags: N-terminal GST; dsDNA, one strand shown. An outline of the steps:
as §1

Assay [17] deals with T11, ELF3 (Homo sapiens, UniProt P78545 1-371).
T11 sequence: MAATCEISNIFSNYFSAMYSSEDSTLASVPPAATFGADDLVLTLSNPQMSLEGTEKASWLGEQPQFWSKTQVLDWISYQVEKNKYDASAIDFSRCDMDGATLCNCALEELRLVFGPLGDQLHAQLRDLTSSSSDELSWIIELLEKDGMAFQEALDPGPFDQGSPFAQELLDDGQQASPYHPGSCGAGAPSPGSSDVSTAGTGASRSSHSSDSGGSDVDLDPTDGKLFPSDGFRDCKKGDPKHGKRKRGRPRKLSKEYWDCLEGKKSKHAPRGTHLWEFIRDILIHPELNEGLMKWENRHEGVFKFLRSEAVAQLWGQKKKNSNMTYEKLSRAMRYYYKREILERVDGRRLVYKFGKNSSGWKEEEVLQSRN
The note with it: protein: recombinant; tags: N-terminal GST; dsDNA, one strand shown. An outline of the steps:
as §1

In assay [18] the target is CRX (Homo sapiens, UniProt O43186 1-299). The following applies: protein: recombinant; tags: N-terminal GST; dsDNA, one strand shown. An outline of the steps: as §1
Assay [19] deals with ETV1 (Homo sapiens, UniProt P50549 1-477). The following applies: protein: recombinant; tags: N-terminal GST; dsDNA, one strand shown. An outline of the steps: as §1
ETV1, sequence (P50549 whole entry): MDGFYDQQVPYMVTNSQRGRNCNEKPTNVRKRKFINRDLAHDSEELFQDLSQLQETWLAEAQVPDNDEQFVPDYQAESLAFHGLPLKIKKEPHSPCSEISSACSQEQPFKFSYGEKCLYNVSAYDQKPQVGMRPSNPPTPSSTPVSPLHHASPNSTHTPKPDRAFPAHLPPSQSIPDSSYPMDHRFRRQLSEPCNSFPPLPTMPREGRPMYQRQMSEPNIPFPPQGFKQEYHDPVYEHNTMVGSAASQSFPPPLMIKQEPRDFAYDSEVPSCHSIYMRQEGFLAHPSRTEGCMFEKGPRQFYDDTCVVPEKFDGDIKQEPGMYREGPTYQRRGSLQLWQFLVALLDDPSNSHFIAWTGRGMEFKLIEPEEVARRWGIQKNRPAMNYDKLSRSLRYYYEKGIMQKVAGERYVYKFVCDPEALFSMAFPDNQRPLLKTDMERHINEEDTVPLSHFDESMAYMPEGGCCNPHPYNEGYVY

ETV5, sequence (P41161 whole entry): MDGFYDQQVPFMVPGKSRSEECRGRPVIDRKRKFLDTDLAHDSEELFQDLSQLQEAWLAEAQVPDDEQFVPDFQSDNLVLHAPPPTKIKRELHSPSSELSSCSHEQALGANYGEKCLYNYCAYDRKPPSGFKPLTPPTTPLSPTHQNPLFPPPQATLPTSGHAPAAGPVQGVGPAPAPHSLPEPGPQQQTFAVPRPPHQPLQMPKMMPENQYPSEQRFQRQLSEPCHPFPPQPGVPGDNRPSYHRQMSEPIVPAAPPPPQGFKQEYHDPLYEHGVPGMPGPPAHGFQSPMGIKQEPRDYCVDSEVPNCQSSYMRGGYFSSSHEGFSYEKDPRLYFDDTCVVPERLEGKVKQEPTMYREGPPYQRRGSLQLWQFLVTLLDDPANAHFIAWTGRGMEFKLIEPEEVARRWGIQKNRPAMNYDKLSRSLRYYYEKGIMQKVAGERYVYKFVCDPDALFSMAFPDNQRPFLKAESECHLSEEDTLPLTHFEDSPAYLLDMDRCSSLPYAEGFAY
HSF1, sequence (Q00613 whole entry): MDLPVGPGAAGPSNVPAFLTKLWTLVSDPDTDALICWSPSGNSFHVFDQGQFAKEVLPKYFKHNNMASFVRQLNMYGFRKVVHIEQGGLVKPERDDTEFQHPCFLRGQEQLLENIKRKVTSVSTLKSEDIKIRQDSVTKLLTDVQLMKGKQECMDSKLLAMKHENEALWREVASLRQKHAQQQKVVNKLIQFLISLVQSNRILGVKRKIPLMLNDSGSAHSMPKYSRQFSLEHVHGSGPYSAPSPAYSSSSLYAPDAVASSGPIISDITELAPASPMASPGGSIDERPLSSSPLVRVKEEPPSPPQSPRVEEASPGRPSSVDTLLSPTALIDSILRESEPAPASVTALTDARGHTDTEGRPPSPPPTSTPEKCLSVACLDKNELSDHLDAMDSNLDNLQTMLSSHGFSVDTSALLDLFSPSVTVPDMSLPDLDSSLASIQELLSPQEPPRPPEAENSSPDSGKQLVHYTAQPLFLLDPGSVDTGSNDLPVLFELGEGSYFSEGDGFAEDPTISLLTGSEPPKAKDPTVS
ELF4, sequence (Q99607 whole entry): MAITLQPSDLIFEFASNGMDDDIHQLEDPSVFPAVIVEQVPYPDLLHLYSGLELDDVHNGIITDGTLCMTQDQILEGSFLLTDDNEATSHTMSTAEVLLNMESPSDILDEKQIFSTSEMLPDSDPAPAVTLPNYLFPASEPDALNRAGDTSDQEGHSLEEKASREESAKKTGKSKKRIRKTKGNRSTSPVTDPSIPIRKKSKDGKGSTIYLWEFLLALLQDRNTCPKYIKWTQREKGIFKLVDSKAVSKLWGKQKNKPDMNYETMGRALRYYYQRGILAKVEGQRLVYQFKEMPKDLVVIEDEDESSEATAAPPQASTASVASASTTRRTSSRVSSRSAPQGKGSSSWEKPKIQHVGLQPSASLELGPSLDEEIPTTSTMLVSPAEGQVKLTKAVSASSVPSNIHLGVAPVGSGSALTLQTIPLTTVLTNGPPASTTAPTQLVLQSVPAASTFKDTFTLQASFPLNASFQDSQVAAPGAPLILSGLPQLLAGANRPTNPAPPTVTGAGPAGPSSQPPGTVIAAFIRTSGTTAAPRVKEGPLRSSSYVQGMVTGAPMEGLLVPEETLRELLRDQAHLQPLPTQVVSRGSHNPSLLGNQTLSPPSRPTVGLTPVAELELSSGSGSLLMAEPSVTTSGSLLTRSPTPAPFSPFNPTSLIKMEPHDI
CRX, sequence (O43186 whole entry): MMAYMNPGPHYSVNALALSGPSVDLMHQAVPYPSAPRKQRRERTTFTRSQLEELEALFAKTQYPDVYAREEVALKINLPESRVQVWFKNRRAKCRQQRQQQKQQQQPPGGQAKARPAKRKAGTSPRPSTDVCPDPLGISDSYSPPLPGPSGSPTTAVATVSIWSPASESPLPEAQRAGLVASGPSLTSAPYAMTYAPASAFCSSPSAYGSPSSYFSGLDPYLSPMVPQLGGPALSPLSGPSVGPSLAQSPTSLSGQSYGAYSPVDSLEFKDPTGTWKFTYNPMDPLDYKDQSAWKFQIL
SPIB, sequence (Q01892 whole entry): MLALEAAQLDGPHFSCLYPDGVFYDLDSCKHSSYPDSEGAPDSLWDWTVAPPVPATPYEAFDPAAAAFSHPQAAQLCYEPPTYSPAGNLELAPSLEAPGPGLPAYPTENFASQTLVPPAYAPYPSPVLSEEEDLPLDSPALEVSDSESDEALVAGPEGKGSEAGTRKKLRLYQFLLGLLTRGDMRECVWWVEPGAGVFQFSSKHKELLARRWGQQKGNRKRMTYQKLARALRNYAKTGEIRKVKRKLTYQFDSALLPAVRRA
ELF1, sequence (P32519 whole entry): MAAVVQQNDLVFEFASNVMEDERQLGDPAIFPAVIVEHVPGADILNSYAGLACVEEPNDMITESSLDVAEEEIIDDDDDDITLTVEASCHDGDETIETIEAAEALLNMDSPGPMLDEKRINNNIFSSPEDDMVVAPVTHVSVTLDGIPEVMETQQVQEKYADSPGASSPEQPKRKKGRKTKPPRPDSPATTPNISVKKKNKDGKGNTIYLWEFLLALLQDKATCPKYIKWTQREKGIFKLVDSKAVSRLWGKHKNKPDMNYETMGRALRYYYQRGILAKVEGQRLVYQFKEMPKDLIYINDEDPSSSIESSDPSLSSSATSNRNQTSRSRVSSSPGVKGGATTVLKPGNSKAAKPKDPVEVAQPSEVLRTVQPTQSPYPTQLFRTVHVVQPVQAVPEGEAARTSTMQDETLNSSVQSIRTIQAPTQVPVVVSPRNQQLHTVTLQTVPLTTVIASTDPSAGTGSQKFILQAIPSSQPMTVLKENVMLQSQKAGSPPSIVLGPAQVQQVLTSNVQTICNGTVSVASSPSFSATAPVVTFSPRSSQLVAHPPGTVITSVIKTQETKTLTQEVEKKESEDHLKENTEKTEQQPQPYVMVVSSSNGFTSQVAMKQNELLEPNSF

For CTCCCT, the binding signal in assay [1] is 1.61 fold enrichment (6-mer frequency, TF over GST control); in [2], 1.43 fold enrichment (6-mer frequency, TF over GST control); in [3] it was 1.54 fold enrichment (6-mer frequency, TF over GST control); in [4], 1.62 fold enrichment (6-mer frequency, TF over GST control); in [5], 1.68 fold enrichment (6-mer frequency, TF over GST control); in assay [6] it was 1.52 fold enrichment (6-mer frequency, TF over GST control). Besides, the binding signal is 1.49 fold enrichment (6-mer frequency, TF over GST control) in assay [7]; 1.66 fold enrichment (6-mer frequency, TF over GST control) in assay [8]; 1.5 fold enrichment (6-mer frequency, TF over GST control) in [9]; 1.44 fold enrichment (6-mer frequency, TF over GST control) in assay [10]; 1.73 fold enrichment (6-mer frequency, TF over GST control) in assay [11]; 1.32 fold enrichment (6-mer frequency, TF over GST control) in assay [12]. The binding signal in [13] is 1.38 fold enrichment (6-mer frequency, TF over GST control); in assay [14], 1.59 fold enrichment (6-mer frequency, TF over GST control); in assay [15] it was 1.41 fold enrichment (6-mer frequency, TF over GST control); in assay [16], 1.51 fold enrichment (6-mer frequency, TF over GST control); in [17], 1.48 fold enrichment (6-mer frequency, TF over GST control); in assay [18], 1.36 fold enrichment (6-mer frequency, TF over GST control). In addition, the binding signal in assay [19] was 1.44 fold enrichment (6-mer frequency, TF over GST control).
